According to the supplement of paper PMC10515830:
Counter-ions that a name gives are not always drawn.

Experiments:
Conditions in all cases: 10 µM; exposure time 6 h
[1] = tested on: Danio rerio larvae (5 dpf); experiment: difference in excitability vs DMSO (percentage points); higher = more excitable than DMSO
Summary of the method: (§1)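 In 96-well plates, 48 wild-type zebrafish larvae aged 5 dpf per compound received 100 µL egg water with library compound at 10 µM final for 6 h. Three hours into this, a 3-h programme of moving lines and 100 ms, 400Hz tones ran at 28.5 ℃ while plates were photographed every 6 s. Z-LaP Tracker scored the behaviours, and each is given as the compound mean minus the vehicle control mean in percentage points.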

[2] = tested on: Danio rerio larvae (5 dpf); experiment: difference in startle response vs DMSO (percentage points); higher = stronger startle than DMSO
Summary of the method: as §1

[3] = tested on: Danio rerio larvae (5 dpf); experiment: difference in activity during first hour vs DMSO (percentage points); higher = more activity than DMSO
Summary of the method: as §1

[4] = tested on: Danio rerio larvae (5 dpf); experiment: difference in habituation to acoustic stimuli vs DMSO (percentage points); higher = more habituation than DMSO
Summary of the method: as §1

[5] = tested on: Danio rerio larvae (5 dpf); experiment: difference in combined optomotor response to red, green and blue moving lines vs DMSO (percentage points); higher = stronger optomotor response than DMSO
Summary of the method: as §1

SMILES | difference in excitability [1] | difference in startle response [2] | difference in activity during first hour [3] | difference in habituation to acoustic stimuli [4] | difference [5]
Nc1nc2c(ncn2COC(CO)CO)c(=O)[nH]1 [Ganciclovir] | 1.56 | 3.58 | 7.53 | 2.18 | 4.57
CN[C@H]1CC[C@@H](c2ccc(Cl)c(Cl)c2)c2ccccc21 [Sertraline (hydrochloride)] | 8.65 | 9.23 | -22.3 | -4.17 | -15.1
Cc1ccc([C@@H]2O[C@H](CO)[C@@H](O)[C@H](O)[C@H]2O)cc1Cc1ccc(-c2ccc(F)cc2)s1 [Canagliflozin] | 1.05 | -3.92 | 3.63 | 3.27 | 5.53
CNC(=C[N+](=O)[O-])NCCSCc1ccc(CN(C)C)o1 [Ranitidine (hydrochloride)] | -1.03 | 4.48 | 11.1 | 0.164 | 7.87
Cc1ccnc2c1NC(=O)c1cccnc1N2C1CC1 [Nevirapine] | 0.772 | 3.61 | -2.89 | -2.11 | -3.5
Cc1[nH]c2ccccc2c1CCNCc1ccc(/C=C/C(=O)NO)cc1 [Panobinostat] | 7 | -4.96 | -8.62 | 3.43 | 1.65
CCCCC(=O)N(Cc1ccc(-c2ccccc2-c2nnn[nH]2)cc1)[C@H](C(=O)O)C(C)C [Valsartan] | -0.389 | 4.11 | 2.08 | -3.08 | 3.88
COc1ccc(C(=O)CC(=O)c2ccc(C(C)(C)C)cc2)cc1 [Avobenzone] | 3.84 | -2.54 | -6.34 | 4.35 | -2.39
CCOC(=O)[C@H](CCc1ccccc1)N[C@H]1CCc2ccccc2N(CC(=O)O)C1=O [Benazepril (hydrochloride)] | 7.01 | 3.34 | -2.03 | -3.43 | -7.74
CO/N=C1\CN(c2nc3c(cc2F)c(=O)c(C(=O)O)cn3C2CC2)CC1CN (stereo not given) [Gemifloxacin (mesylate)] | 7.63 | 9.12 | 11 | -1.77 | 2.04
CN(C)C(=O)C(CCN1CCC(O)(c2ccc(Cl)cc2)CC1)(c1ccccc1)c1ccccc1 [Loperamide (hydrochloride)] | 20.6 | 4.43 | 29.3 | -9.2 | -2.52
CC(C)OC(=O)C(C)(C)Oc1ccc(C(=O)c2ccc(Cl)cc2)cc1 [Fenofibrate] | 13.8 | -6.52 | 45.6 | -9.59 | -15.8
CNCC[C@@H](Oc1ccccc1C)c1ccccc1 [Atomoxetine (hydrochloride)] | 21.7 | -9.34 | -21.4 | -3.36 | -0.351
NCCC(O)(P(=O)(O)O)P(=O)(O)O [Pamidronate (sodium salt)] | 9.47 | 4.04 | -2.6 | -0.604 | 2.29
N#CC[C@H](C1CCCC1)n1cc(-c2ncnc3[nH]ccc23)cn1 [Ruxolitinib (phosphate)] | -1.61 | 4.35 | 6.14 | -4.72 | 17.9
O=C(O)c1cn(C2CC2)c2cc(N3CCNCC3)c(F)cc2c1=O [Ciprofloxacin (hydrochloride)] | 5.21 | -3.39 | 16.5 | 2.26 | 2.77
Cc1cc2c(s1)Nc1ccccc1N=C2N1CCN(C)CC1 [Olanzapine] | 26.1 | -4.9 | 8.52 | -8.45 | 4.38
C[C@H](Nc1ncnc2nc[nH]c12)c1cc2cccc(Cl)c2c(=O)n1-c1ccccc1 | -1.93 | 2.84 | 12.8 | 2.7 | 8.44
O=C1c2cccc3c2[C@H](CCC3)CN1[C@@H]1CN2CCC1CC2 [Palonosetron (hydrochloride)] | 16.7 | -3.75 | 19.7 | 2.14 | 4.37
CC(C)(Oc1ccc(C(=O)c2ccc(Cl)cc2)cc1)C(=O)O [Fenofibric Acid] | 2.08 | 4.69 | 11.8 | 0.387 | 6.16
CN(Cc1cnc2nc(N)nc(N)c2n1)c1ccc(C(=O)N[C@@H](CCC(=O)O)C(=O)O)cc1 [Methotrexate (hydrate)] | 9.03 | 7.54 | -9.02 | -0.271 | 3.11
O=c1[nH]c2ccccc2n1CCN1CCN(c2cccc(C(F)(F)F)c2)CC1 [Flibanserin] | 17.7 | 11.6 | 9.81 | -4.3 | -0.569
NCCc1ccc(O)c(O)c1 [Dopamine (hydrochloride)] | 4.19 | -3.68 | 12.6 | 4.17 | 2.15
CCCCCOC(=O)Nc1nc(=O)n([C@@H]2O[C@H](C)[C@@H](O)[C@H]2O)cc1F [Capecitabine] | -2.56 | -2.24 | -0.876 | -0.579 | -1.26

SMILES | difference in excitability [1] | difference in startle response [2] | difference in activity during first hour [3] | difference in habituation to acoustic stimuli [4] | difference [5]
N=C(N)N/N=C/c1c(Cl)cccc1Cl [Guanabenz (hydrochloride)] | 1.72 | 17.3 | -12.1 | 5.15 | 8.58
c1cc(CN2CCCNCCNCCCNCC2)ccc1CN1CCCNCCNCCCNCC1 [Plerixafor (hydrochloride hydrate)] | 11.6 | -7.66 | -16 | -5.73 | -15.1
O=C(O[C@@H]1C[C@@H]2C[C@H]3C[C@H](C1)N2CC3=O)c1c[nH]c2ccccc12 [Dolasetron] | 10.9 | -3.55 | 2.6 | 7.35 | 6.71
C[C@@](Cc1ccc(O)c(O)c1)(NN)C(=O)O [Carbidopa (hydrate)] | 5.76 | 3.77 | 4.48 | -7.23 | 6.07
CC(=O)OCC(=O)[C@@]1(OC(C)=O)[C@@H](C)C[C@H]2[C@@H]3C[C@H](F)C4=CC(=O)C=C[C@]4(C)[C@@]3(F)[C@@H](O)C[C@@]21C [Diflorasone Diacetate] | 10.5 | -5.05 | -4.84 | -1.12 | -4.79
CC(C)C(=O)Oc1ccc(CO)cc1[C@H](CCN(C(C)C)C(C)C)c1ccccc1 [Fesoterodine (fumarate)] | 4.21 | -11.4 | 2.92 | -7.33 | -6.79
CC(C)(C)c1nc(-c2cccc(NS(=O)(=O)c3c(F)cccc3F)c2F)c(-c2ccnc(N)n2)s1 [Dabrafenib] | 1.22 | 0.607 | 3.67 | -5.97 | -1.51
CC(=O)NC[C@H]1CN(c2ccc(N3CCOCC3)c(F)c2)C(=O)O1 [Linezolid] | -5.19 | 5.59 | -0.74 | 3.24 | 0.137
CC(C)C[C@H](NC(=O)CNC(=O)c1cc(Cl)ccc1Cl)B1OC(=O)C(CC(=O)O)(CC(=O)O)O1 | -1.67 | 1.83 | 2.45 | 4.21 | 5.88
CNS(=O)(=O)CCc1ccc2[nH]cc(C3CCN(C)CC3)c2c1 [Naratriptan (hydrochloride)] | 8.93 | 2.03 | -1.59 | 7.18 | -2.72
CCOC(=O)[C@H](CCc1ccccc1)N[C@@H](C)C(=O)N1Cc2ccccc2C[C@H]1C(=O)O [Quinapril (hydrochloride)] | -1.99 | -2.06 | 12.4 | -0.155 | 2.4
CC(=O)[C@@]1(O)CC[C@H]2[C@@H]3C[C@H](C)C4=CC(=O)C=C[C@]4(C)[C@@]3(F)[C@@H](O)C[C@@]21C [Fluorometholone] | 5.46 | 1.23 | -2.26 | 4.02 | 1.57
O=C1Cc2cc(CCN3CCN(c4nsc5ccccc45)CC3)c(Cl)cc2N1 [Ziprasidone (hydrochloride hydrate)] | 26.8 | 5.81 | 11.2 | -6.75 | 5.5
OC[C@H]1NC[C@H](O)[C@@H](O)[C@H]1O [1-Deoxygalactonojirimycin (hydrochloride)] | 1.33 | 1.49 | 16.8 | 3.98 | 3.06
C=C1CC[C@H](O)C/C1=C/C=C1\CCC[C@]2(C)[C@@H]([C@H](C)CCCC(C)(C)O)CC[C@@H]12 [25-hydroxy Vitamin D3] | 4.23 | -8.24 | 8.17 | -5.95 | -5
CN(C/C=C/C#CC(C)(C)C)Cc1cccc2ccccc12 [Terbinafine (hydrochloride)] | 7.35 | 0.627 | 1.02 | -1.41 | -4.42
CO[C@@H]1[C@H](N(C)C(=O)c2ccccc2)C[C@H]2O[C@]1(C)n1c3ccccc3c3c4c(c5c6ccccc6n2c5c31)C(=O)NC4 | -5.3 | -4.96 | 4.11 | 8.1 | 0.314
OCCN1C[C@H](O)[C@@H](O)[C@H](O)[C@H]1CO [Miglitol] | 8.03 | 3.24 | -0.913 | -2.04 | 8.24
Cn1c(=O)c2[nH]cnc2n(C)c1=O [Aminophylline] | 4.39 | 0.67 | 2.88 | -3.14 | 8.05
COc1ccc2c(c1)c(CC(=O)O)c(C)n2C(=O)c1ccc(Cl)cc1 [Indomethacin] | -1.03 | 1.79 | 2.47 | 6.54 | 1.47
CCCCCCOC(=O)NC(=N)c1ccc(NCc2nc3cc(C(=O)N(CCC(=O)OCC)c4ccccn4)ccc3n2C)cc1 [Dabigatran etexilate] | 7.34 | 2.07 | -7.27 | 0.895 | 2.07
CCCCCC(=O)O[C@]1(C(C)=O)CC[C@H]2[C@@H]3CCC4=CC(=O)CC[C@]4(C)[C@H]3CC[C@@]21C [Hydroxyprogesterone Caproate] | 5.64 | -9.54 | -13.7 | -9.28 | -15.8
CC(C)C(=O)OCC(=O)[C@@]12O[C@H](C3CCCCC3)O[C@@H]1C[C@H]1[C@@H]3CCC4=CC(=O)C=C[C@]4(C)[C@H]3[C@@H](O)C[C@@]12C [Ciclesonide] | 9.7 | -3.59 | -7.9 | -5.49 | 9.17
